In ChEMBL document CHEMBL3988442, “University of Dundee, Small-Polar-MMV Screening Library” (2021) one finds Percent Effect data, which are given here for ten compounds.

Set-up in all cases: scale not given: direction of the effect not stated beside the values
Assay [1] concerns the target Protein translocase subunit SecA (Escherichia coli (strain K12)) (UniProt P10408). Kind of assay: Assay to Identify E. coli SecA ATPase Inhibitors. Format: functional. As to conditions: 30 µM.
Assay [2] concerns the target T1, Ubiquitin-activating enzyme e1, putative (Leishmania donovani (strain BPK282A1)) (UniProt E9BSI1).
T1 sequence (whole entry): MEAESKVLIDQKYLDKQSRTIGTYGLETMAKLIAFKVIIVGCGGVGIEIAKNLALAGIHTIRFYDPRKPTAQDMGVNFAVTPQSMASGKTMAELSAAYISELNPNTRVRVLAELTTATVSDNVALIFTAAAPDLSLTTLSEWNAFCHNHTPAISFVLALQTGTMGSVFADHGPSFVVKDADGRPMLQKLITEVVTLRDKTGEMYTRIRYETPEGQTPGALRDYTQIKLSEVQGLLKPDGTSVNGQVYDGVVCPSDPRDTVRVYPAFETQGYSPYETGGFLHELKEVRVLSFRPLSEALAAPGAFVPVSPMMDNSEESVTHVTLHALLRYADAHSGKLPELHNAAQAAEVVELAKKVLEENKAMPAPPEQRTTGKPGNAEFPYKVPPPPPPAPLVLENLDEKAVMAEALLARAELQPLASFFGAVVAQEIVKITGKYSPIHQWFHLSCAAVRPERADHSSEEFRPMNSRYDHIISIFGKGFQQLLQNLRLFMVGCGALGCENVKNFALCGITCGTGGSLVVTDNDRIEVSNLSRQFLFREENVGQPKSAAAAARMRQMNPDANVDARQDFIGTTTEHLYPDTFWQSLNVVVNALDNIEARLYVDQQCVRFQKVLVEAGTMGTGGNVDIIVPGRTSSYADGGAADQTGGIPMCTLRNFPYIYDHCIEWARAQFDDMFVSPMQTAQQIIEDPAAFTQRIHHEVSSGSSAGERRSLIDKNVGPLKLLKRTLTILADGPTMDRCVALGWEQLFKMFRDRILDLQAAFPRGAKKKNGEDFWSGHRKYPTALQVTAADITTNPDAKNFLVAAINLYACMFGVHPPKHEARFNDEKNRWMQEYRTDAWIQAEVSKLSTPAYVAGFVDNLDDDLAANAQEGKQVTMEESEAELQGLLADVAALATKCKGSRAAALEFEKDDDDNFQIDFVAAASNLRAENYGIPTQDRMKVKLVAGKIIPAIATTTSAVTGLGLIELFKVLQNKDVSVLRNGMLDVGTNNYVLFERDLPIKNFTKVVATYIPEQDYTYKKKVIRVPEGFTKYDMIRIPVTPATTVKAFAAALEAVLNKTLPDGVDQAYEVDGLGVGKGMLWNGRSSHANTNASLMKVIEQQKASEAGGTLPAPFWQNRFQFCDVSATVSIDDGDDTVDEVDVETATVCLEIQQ
Kind of assay: Leishmania donovani Ubiquitin Activating Enzyme (LdE1). It counts as functional. As to conditions: 30 µM.

Assay [3] deals with AMP-activated protein kinase, AMPK (Homo sapiens) (UniProt P54646+O43741+P54619+Q9UGJ0+Q9Y478+Q13131+Q9UGI9). Kind of assay: AMP-dependent Kinase enzyme assay. An in vitro enzyme assay that detects ADP turnover that is directly proportional to AMPK activity. This uses naive AMPK that is activated during the assay with MK-8722. Format: functional. As to conditions: 30 µM.
Assay [4] addresses Sialic acid-binding Ig-like lectin 9 (Homo sapiens) (UniProt Q9Y336). The assay can be described thus: Hs-Siglec9 ALPHAscreen SOP 20170721. As to conditions: 10 µM. (In general: Alpha assays give light when donor and acceptor beads are brought close together.)
The test system of assay [5] is Trypanosoma cruzi. Kind of assay: Trypanosoma cruzi phosphomannomutase and mannose-1-phosphate guanylyltransferase assay. Format: functional. As to conditions: 10 µM.
Assay [6] has as its target T2, Arginase-2, mitochondrial (Homo sapiens) (UniProt P78540).
T2 sequence (whole entry): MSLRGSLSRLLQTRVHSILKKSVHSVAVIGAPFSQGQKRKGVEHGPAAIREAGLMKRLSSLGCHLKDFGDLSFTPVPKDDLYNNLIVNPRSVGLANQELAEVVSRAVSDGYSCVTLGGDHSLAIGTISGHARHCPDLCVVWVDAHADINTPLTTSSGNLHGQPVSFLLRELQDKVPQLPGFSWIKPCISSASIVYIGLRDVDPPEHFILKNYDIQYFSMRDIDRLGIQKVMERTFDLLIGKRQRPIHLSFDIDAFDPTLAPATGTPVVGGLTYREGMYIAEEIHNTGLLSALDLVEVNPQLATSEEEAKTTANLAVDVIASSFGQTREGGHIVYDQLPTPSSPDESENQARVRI
Kind of assay: in vitro enzyme assay to detect the production of urea directly proportional to the activity of Arginase II. Note: in the data most compounds retested in dose-response had high values. It counts as functional. As to conditions: 33.3 µM.

In assay [7] the target is T3, Proteasome subunit beta (Trypanosoma cruzi) (UniProt O96673).
T3 sequence (whole entry): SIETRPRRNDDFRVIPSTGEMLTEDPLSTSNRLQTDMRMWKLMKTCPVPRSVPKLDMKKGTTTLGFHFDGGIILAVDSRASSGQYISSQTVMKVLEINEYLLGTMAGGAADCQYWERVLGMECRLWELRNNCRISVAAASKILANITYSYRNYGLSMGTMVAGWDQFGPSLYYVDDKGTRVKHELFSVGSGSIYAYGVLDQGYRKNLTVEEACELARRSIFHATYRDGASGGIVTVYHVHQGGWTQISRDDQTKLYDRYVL
Kind of assay: Trypanosoma cruzi proteasome chymotrypsin-like activity (TcProtChymo) assay. Note: in the data most compounds retested in dose-response had high values. It counts as functional. As to conditions: 9.37 µM.

For assay [8], the species on record is Homo sapiens. The assay can be described thus: To identify inhibition of the IFN signalling (Jak-Stat) pathway via expression of an eGFP reporter gene under the control of an IFN-stimulated response element (ISRE) containing MxA promoter. Format: functional. The note with it: 30 µM. Background: Reporter assays use an easily measured gene product as a stand-in for the process of interest.

Assay [9] deals with T4, Tyrosyl-tRNA synthetase, putative (Trypanosoma cruzi (strain CL Brener)) (UniProt Q4DSP6).
T4 sequence (whole entry): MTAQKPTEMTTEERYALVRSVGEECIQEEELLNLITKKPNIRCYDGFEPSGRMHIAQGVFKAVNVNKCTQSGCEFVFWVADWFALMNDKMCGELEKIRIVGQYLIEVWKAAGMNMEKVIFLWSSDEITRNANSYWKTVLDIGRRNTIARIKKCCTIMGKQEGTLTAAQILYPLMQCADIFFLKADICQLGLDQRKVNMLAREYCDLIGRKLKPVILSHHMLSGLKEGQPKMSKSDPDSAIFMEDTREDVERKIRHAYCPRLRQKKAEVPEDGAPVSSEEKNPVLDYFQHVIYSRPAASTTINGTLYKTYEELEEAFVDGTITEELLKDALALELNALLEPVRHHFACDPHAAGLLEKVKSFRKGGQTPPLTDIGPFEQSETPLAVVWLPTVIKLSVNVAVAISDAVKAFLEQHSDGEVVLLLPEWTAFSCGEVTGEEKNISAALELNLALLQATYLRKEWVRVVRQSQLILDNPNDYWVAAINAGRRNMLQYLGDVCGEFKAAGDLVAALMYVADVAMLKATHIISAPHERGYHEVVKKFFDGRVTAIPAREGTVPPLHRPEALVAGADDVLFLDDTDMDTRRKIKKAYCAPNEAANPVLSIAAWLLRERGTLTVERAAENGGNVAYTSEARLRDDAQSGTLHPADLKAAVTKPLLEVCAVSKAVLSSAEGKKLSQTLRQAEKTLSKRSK
Kind of assay: Trypanosoma cruzi tyrosyl tRNA synthetase (TcYRS) _High Tyrosine SOP. Note: in the data most compounds retested in dose-response had high values. It counts as functional. The note with it: 30 µM.

Assay [10] concerns the target T4, Tyrosyl-tRNA synthetase, putative (Trypanosoma cruzi (strain CL Brener)). Kind of assay: Trypanosoma cruzi tyrosyl tRNA synthetase (TcYRS) SOP. Format: functional. The note with it: 30 µM.
Assay [11] addresses Chromo domain-containing protein 1 (Saccharomyces cerevisiae (strain ATCC 204508 / S288c) (Baker's yeast)) (UniProt P32657). Kind of assay: ScCHD-1 Enzyme Inhibition Assay. Note: in the data most compounds retested in dose-response had high values. The note with it: 30 µM. Format: functional.
Assay [12] concerns N/A. Kind of assay: Trypanosoma cruzi proteasome luciferase counter-screen. Format: functional. The note with it: 9.37 µM. (In general: A counterscreen serves to expose hits that act by an unwanted route or on another target.)

Where “and” joins values, the source holds several entries; their conditions need not be identical. Identical values can stand only once. For part of these data: Potency and affinity values are given separately.

Chain of Chromo domain-containing protein 1 (Saccharomyces cerevisiae (strain ATCC 204508 / S288c) (Baker's yeast)) (P32657 whole entry, the tested form may be a part): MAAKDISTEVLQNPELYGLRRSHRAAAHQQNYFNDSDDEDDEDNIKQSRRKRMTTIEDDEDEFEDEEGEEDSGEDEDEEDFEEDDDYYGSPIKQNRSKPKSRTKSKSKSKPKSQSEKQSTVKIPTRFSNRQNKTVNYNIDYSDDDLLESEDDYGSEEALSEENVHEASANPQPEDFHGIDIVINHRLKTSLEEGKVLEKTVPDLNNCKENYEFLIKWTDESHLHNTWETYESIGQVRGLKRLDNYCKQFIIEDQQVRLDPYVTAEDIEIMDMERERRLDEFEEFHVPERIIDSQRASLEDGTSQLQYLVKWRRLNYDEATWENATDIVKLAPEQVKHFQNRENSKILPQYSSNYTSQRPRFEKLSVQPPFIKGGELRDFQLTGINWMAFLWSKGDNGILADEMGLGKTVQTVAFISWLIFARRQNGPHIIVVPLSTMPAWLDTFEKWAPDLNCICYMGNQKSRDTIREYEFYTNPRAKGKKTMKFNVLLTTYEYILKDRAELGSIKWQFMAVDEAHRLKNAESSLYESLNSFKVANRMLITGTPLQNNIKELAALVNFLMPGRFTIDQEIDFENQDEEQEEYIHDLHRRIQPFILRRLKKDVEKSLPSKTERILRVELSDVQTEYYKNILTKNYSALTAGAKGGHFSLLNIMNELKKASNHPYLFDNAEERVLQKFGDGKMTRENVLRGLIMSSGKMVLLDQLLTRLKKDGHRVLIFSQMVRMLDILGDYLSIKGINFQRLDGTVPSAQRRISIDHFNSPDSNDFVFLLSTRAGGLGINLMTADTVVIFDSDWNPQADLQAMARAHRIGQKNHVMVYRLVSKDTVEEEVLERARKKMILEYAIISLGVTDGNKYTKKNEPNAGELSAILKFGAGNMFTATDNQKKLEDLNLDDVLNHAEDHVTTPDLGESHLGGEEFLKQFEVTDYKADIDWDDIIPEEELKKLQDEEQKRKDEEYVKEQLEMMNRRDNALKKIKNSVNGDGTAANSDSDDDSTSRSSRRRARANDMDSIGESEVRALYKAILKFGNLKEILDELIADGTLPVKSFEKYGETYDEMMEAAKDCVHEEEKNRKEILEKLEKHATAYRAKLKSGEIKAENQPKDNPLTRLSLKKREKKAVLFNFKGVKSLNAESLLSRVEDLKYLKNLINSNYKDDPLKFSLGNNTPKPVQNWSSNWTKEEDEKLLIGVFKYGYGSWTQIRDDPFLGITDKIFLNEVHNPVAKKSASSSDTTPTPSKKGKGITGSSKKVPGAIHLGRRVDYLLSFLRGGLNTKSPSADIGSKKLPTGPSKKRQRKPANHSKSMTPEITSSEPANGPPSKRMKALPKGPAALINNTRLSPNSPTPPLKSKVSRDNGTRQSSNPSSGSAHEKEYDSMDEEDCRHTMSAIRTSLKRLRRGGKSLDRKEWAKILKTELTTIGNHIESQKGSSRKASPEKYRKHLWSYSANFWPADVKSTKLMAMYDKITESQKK
Chain of Sialic acid-binding Ig-like lectin 9 (Homo sapiens) (Q9Y336 whole entry): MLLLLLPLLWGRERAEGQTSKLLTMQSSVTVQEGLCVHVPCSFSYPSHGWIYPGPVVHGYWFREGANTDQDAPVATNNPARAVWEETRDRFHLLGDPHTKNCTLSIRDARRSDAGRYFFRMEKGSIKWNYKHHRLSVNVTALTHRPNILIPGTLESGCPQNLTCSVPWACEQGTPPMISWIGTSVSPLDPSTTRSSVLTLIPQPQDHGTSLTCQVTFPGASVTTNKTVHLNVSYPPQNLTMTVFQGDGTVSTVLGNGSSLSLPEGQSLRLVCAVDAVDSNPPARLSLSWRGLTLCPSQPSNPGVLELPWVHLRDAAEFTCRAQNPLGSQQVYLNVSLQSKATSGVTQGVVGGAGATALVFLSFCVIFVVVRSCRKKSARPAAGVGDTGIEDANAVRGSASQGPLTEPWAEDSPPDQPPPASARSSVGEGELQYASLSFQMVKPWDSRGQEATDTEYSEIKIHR
Chain of Protein translocase subunit SecA (Escherichia coli (strain K12)) (P10408 whole entry): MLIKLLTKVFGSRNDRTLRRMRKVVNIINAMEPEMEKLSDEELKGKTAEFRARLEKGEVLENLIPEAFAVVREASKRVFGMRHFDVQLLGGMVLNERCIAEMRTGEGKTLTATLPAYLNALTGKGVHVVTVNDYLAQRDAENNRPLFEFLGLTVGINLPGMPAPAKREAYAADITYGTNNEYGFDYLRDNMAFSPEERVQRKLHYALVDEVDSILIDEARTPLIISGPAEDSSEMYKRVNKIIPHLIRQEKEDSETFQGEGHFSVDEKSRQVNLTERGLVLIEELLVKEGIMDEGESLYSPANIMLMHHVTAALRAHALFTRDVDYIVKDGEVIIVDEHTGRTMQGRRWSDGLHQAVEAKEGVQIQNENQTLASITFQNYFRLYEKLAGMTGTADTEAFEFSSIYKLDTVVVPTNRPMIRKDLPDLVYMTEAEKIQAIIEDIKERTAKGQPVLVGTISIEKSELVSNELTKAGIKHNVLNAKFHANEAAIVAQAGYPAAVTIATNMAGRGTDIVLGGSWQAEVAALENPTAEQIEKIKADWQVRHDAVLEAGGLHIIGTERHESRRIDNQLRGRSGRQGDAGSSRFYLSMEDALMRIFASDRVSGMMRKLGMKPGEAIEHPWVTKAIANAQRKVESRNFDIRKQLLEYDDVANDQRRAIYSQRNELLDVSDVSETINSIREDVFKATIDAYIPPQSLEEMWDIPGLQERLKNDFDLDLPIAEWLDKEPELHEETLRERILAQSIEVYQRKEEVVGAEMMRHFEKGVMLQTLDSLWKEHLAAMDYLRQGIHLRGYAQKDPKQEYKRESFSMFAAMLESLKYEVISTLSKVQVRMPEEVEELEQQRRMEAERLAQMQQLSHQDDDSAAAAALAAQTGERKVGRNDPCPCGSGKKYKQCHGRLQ

Consider `Cc1noc(NC(=O)c2ccc(C)c(F)c2)n1`, for which the Percent Effect in assay [1] is -3.93%; in assay [2], 20.2%; in assay [3], 3.63%; in assay [4], -2.91%; in [5] it was 4.63%; in assay [6] it was 0%. Also, the Percent Effect was 11.7% in [7]; 64% in assay [8]; 9.36% in [9]; 26.6% in assay [10]; -5.98% in assay [11].
For `Cc1cnccc1N1CCCN(C(=O)CCCc2cn[nH]c2)CC1`, the Percent Effect in assay [1] was -2.89%; in assay [2] it was 11%; in assay [3] it was -5.34%; in [4], 18.3%; in assay [5], 3.92%; in assay [6], -1.36%. The Percent Effect in assay [7] is -1.06%; in assay [8], 4.4%; in assay [9], 1.07%; in assay [10], 7.5%; in assay [11] it was -3.49%.
For the compound `c1ccc(-c2noc(CN3CCc4cncnc4C3)n2)nc1`, the Percent Effect in assay [1] was -3.61%; in assay [2] it was 10.5%; in assay [3], -27.7%; in [4], 10.3%; in assay [5] it was 8.65%; in assay [6] it was 1.92%. The Percent Effect in assay [7] is 9.02%; in assay [8], -4.25%; in assay [9], 13.2%; in assay [10] it was 12.2%; in assay [11], -10.6%.
With `CCN1CCOC(CNCc2ccccc2OCc2ccccn2)C1` (centres undefined), the Percent Effect in [1] is -2.71%; in assay [2], 5.26%; in [3], -13%; in [4], -5.97%; in [5] it was -4.39%; in assay [6], 3.24%. Further, the Percent Effect in assay [7] is 9.56%; in [8], 9.07%; in assay [9] it was 6.4%; in [10], 13.6%; in [11], -8.14%.
Consider `Cc1ccc(N(C)C2CCN(C(=O)CCc3ccco3)CC2)nn1`, for which the Percent Effect in assay [1] is -4.56%; in assay [2], 5.41%; in [3], 12.7%; in assay [4] it was 1.05%; in assay [5], 5.66%; in assay [6], 0.554%. Moreover, the Percent Effect in assay [7] was 48.4% and 44.9% and 50.1%; in assay [12] it was 12.6% and 9.51%; in assay [8] it was 8.17%; in [9] it was 22.8%; in assay [10], 23.2%; in assay [11], 3.63%.
On to `CN(Cc1ccc(OC(F)F)cc1)C(=O)CS(=O)(=O)c1ccc(Cl)cc1`, for which the Percent Effect in assay [1] is -4.93%; in [2] it was -2.7%; in [3], -0.333%; in [4], 6.3%; in assay [5], 8.49%; in assay [6], -1.91%. Besides, the Percent Effect in [7] was 0.345%; in assay [8], 3.29%; in [9], -5.82%; in [10], 0%; in [11], -1.75%.
Regarding `Cc1cc(C(=O)N2CCC3(CCCN(CC4CC4)C3=O)C2)c(C)n1C` (centres undefined), the Percent Effect was -5.53% in assay [1]; 5.48% in [2]; -5.43% in assay [3]; 6.36% in assay [4]; 0.794% in [5]; -4.39% in [6]. The Percent Effect in assay [7] was 49.3% and 56.6% and 47.8%; in assay [12] it was 11% and 8.3%; in assay [8], 10.3%; in [9] it was 20.8%; in assay [10] it was 28.4%; in assay [11], -1.72%.
`CC(OCC(F)(F)F)C(=O)Nc1ccc(-n2cncn2)nc1` (centres undefined): the Percent Effect in assay [1] was -3%; in assay [2], 2.6%; in [3], 24.5%; in assay [4], -9.5%; in [5] it was -1.27%; in [6], 1.05%. The Percent Effect was 8.49% in [7]; 22.3% in assay [8]; 5.71% in [9]; 9.41% in [10]; -17.1% in assay [11].
Regarding `Cc1ccc(C)c(C(NC(=O)C2CC2)c2cccnc2)c1` (centres undefined), the Percent Effect was 0.279% in assay [1]; 18.2% in [2]; -0.34% in assay [3]; -7.55% in assay [4]; 4.24% in assay [5]; -1.94% in assay [6]. Also, the Percent Effect in [7] is 32.4% and 20.1% and 20.4%; in [12], 21.2% and 15.5%; in assay [8], 6.26%; in assay [9] it was 4.23%; in assay [10], 8.97%; in assay [11], -10.3%.
Turning to `COc1cccc(C(=O)NCC(O)c2cccs2)c1` (centres undefined), the Percent Effect in [1] was -3.69%; in [2], 11%; in assay [3] it was 7.67%; in [4], 3.99%; in assay [5], 6.46%; in assay [6], 0%. Also, the Percent Effect in assay [7] was 34.1% and 33.9% and 40.3%; in assay [12], 6.45% and 13%; in [8], -9.23%; in [9], 7.53%; in [10] it was 17.5%; in assay [11] it was -3.59%.
